Only some compounds are listed: those with a hit (about 0.49% of all), similar ones and a draw of the others.
LDHA inh: LDHA (human) enzyme inhibition. purified LDHA, NADH/diaphorase-resazurin fluorescence; active compounds read low. activity change, % (values are at about 110 or 230 µM). 0.15% of 480,000 active. AID 1347041; in the data active means activity change below about -30%; inconclusive means mostly about -25% to -30%;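 further: plate controls were DMSO wells for no effect and wells without enzyme for full effect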
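Enzyme activity of human lactate dehydrogenase 5 (2 nM; 0.06 mM NADH, 0.2 mM pyruvate, 5 min, RT) is measured via a resazurin/diaphorase fluorescence readout of residual NADH.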
Vif-APOBEC3F blk: inhibitors of Vif-A3F interaction; Potency, µM (titrated, usually from 46.1 µM), for the others: at the top dose activity, negative = active; 0.2% of 390,000 active; HeLa A3F-eYFP + Vif (tagged APOBEC3F with the HIV-1 protein that degrades it), YFP fluorescence increase; further: potency means the concentration at half of the fitted maximal effect; % of control where 0% means no effect; nearly all actives have a fitted effect of over 65% in size
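HeLa cells stably expressing A3F-eYFP plus Vif, plated and incubated overnight at 37 deg C, then exposed to compounds overnight at 37 deg C. Blocked degradation read as raised yellow fluorescence (Ex 488/Em 500-530).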
Epigenetic reg: derepresses silenced GFP reporter in murine cells | murine LDR cells, GFP reporter derepression, 30 h | Potency, µM (highest dose often 53.9 µM), inactives show at the highest dose GFP activation, most hits filed as activators | 0.2% of 280,000 active; further: potency means the concentration at half of the fitted maximal effect; % of control where 0% means no effect; nearly all actives have a fitted effect of over 60% in size
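In this reporter-derepression format, murine cells bearing a silenced integrated CMV-GFP locus incubate with test compound (30 h, 37 C), then are washed and imaged; fluorescent objects of 20–120 um count as induced cells.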
Vif-A3G inh: inhibitors of Vif-APOBEC3G interaction; 0.076% of 410,000 active; Q9HC16; HeLa A3G-eYFP + Vif (tagged APOBEC3G with the HIV-1 protein that degrades it), YFP fluorescence, overnight; Potency, µM (top dose mostly 46.1 µM), without a hit: at the highest dose activity, negative = active, actives largely listed as inhibitors; further: potency means the concentration at half of the fitted maximal effect; on the % scale 0 is the no-effect control and ±100 the full control effect; nearly all actives have a fitted effect of over 60% in size
Target sequence (Q9HC16 whole entry, looked up): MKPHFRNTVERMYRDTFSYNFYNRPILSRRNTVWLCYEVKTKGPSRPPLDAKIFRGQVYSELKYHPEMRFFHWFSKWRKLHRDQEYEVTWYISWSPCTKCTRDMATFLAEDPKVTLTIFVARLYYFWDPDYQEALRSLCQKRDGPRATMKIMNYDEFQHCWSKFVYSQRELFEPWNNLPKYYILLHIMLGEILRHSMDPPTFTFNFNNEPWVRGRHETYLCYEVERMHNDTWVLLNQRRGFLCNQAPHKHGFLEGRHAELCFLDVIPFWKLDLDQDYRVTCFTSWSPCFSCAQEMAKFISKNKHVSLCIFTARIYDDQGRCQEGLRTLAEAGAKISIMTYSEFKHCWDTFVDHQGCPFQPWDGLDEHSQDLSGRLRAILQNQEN
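Read-out is eYFP fluorescence (Ex 488/Em 500-530) from Vif-expressing HeLa A3G-eYFP cells; more signal means A3G escaped Vif-mediated degradation. Cells plated overnight, compound pinned in, incubated overnight at 37 deg C.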
Apoferritin bind: candidate novel general anesthetic via apoferritin binding | P02791 | apoferritin/1-aminoanthracene competitive binding, fluorescence | Potency, µM (titrated, usually from 77.5 µM), for the others: at the highest dose activity change, negative = displacement, actives largely listed as inhibitors | 0.074% of 350,000 active | AID 485281; further: potency means the concentration at half of the fitted maximal effect; on the % scale 0 is the no-effect control and ±100 the full control effect; nearly all actives have a fitted effect of over 20% in size
Target sequence (P02791 2-175 limits assumed): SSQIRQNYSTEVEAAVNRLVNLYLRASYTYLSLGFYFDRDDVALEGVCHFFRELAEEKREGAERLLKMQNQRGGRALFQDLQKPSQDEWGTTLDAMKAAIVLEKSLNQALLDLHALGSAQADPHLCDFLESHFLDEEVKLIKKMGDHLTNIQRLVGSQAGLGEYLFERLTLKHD
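Steps: apoferritin (10 uM) was premixed with half-saturated 1-AMA in PBS, compounds were pin-transferred, plates stood 10 min at room temperature, fluorescence was read at 380/535 nm, and curves were fitted with a Hill equation.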
* marks the source's active call; other numbers are inactive results; ? = inconclusive; nt = not tested or not shown; ! = repeats disagree. Unless noted, the call rests on the fitted dose curve; in most records, active means well fitted curve in the direction sought with a large enough effect; inconclusive means small, poorly fitted or top-dose-only effect, or another doubt; inactive means no such curve, though single readings can be large; an effect the other way counts as inactive or inconclusive.

SMILES	LDHA inh	Vif-APOBEC3F blk	Epigenetic reg	Vif-A3G inh	Apoferritin bind
CN(CC(=O)NCc1ccccc1Cl)S(=O)(=O)c1cccs1	0	3%	nt	-8%	-9%
O=C(CCNC(=O)c1ccc([N+](=O)[O-])cc1)Nc1ccccc1N1CCCC1	3	-2%	nt	0%	-10%
O=C(Oc1ccc(Br)cc1C(=S)N1CCCCC1)c1cc([N+](=O)[O-])cc([N+](=O)[O-])c1	-8	2%	4%	-7%	32µM*
Nc1c(C(=O)Nc2ccccc2F)sc2nc(-c3ccco3)ccc12	-10	22µM*	?	?	0%
CCOC(=O)c1c(NC(=O)CSc2ncccn2)sc2c1CC(C)(C)NC2(C)C	4	2%	nt	1%	-14%
Cc1c(C(=O)NNC(=O)Nc2ccc([N+](=O)[O-])cc2)oc2ccccc12	-44*	-1%	nt	-15%	?
Cc1cccc(-c2nc(Nc3ccc(C(=O)O)cc3)c3ccccc3n2)c1	-39*	nt	nt	nt	nt
CCn1c2ccccc2c2cc(NC(=O)c3ccc(=O)oc3)ccc21	7	11µM*	1%	-22%	-7%
Cc1nc(-c2cccs2)c(CC(=O)NCCc2ccccc2F)s1	1	nt	nt	nt	nt
CN(C)CCCNCC(=O)c1c(-c2ccccc2)n(C)c2ccccc12	-37*	-11%	nt	0%	-3%
COc1ccc(-n2c(O)c(C=Nc3ccccc3)c3ccccc3c2=O)cc1	1	-8%	5%	-1%	-7%
CN(/N=C/c1ccc(Cl)cc1)c1ncc(Cl)cc1C(F)(F)F	2	-15%	-1%	-6%	-1%
COCCCNC(=O)CCc1c(C)nc2c(-c3ccc(F)cc3)c(C)nn2c1C	-16	0%	1%	-11%	-4%
COc1ccc(NC(=O)c2cc([N+](=O)[O-])ccc2O)cc1	-38*	-4%	3%	1%	-20%
COc1cc(C2CC(=O)Oc3c2c(=O)[nH]c2ccccc32)cc2c1OCO2 (configuration not stated)	-38*	nt	nt	nt	nt
CN1/C(=C\C=C2/SC(=S)NC2=O)C(C)(C)c2ccccc21	-2	?	?	7.9µM*	?
COc1cc(/C=C2\SC(=S)NC2=O)ccc1OS(=O)(=O)c1ccccc1	nt	nt	1%	nt	-18%
Cc1ncc(-c2ccc(S(=O)(=O)Nc3ccc(C)c(C)c3)cc2)o1	18	nt	nt	nt	nt
CC1CCCC/C1=N\NC(=S)Nc1ccc(C(C)C)cc1 (configuration not stated)	-4	nt	nt	nt	nt
Cc1ccc(CNC(=O)c2ccc3c(c2)NC(=O)C(CS(=O)(=O)Cc2cccc(C)c2)N3)cc1 (configuration not stated)	-1	22µM*	?	-13%	?
COc1ccccc1SC(C(=O)NC1CC1)c1ccccc1 (configuration not stated)	-4	nt	nt	nt	nt
O=C1CCCCCCC1Sc1ccccc1[N+](=O)[O-] (configuration not stated)	-1	-8%	2%	1%	7.9µM*
CN(C)C(CNC1CC(C)(C)NC(C)(C)C1)c1cccc(F)c1 (configuration not stated)	-8	13%	nt	2%	-5%
Cc1ccc(S(=O)(=O)/N=C2/NC(=O)/C(=C/c3cc([N+](=O)[O-])ccc3O)S2)cc1	-51*	?	nt	-12%	-16%
O=C(N/C(=C/C=C/c1ccccc1)C(=O)N1CCOCC1)c1ccccc1Cl	-6	1%	-2%	-1%	-10%
SMILES	LDHA inh	Vif-APOBEC3F blk	Epigenetic reg	Vif-A3G inh	Apoferritin bind
CSc1nsc(/C=C/Nc2ccc(F)cc2F)c1C#N	5	?	4µM*	?	-14%
CCCCc1cc(=O)oc2c(C)c(OCC(=O)NCCN3CCOCC3)ccc12	-6	-21%	nt	2%	4%
CCOc1ccc(C2C=C(c3ccccc3)Nc3nnnn32)cc1 (configuration not stated)	-3	2%	-2%	-3%	119%
COc1ccc(/C=N/Nc2nc(-c3cccc(S(=O)(=O)N4CCCC4)c3)cs2)c(OC)c1	-5	6%	1%	2%	14%
Cc1cc(C)c2c3c(c(-c4ccccc4)n2n1)c(=O)n(C)c(=O)n3C	-8	13%	nt	2%	nt
CCOn1c(=O)c(C)[n+]([O-])c2ccccc21	4	?	20µM*	?	-4%
CCCCCCCCCCS(=O)(=O)N/N=C/c1ccc(O)cc1	-6	-21%	0%	3%	16µM*
Cc1nn(-c2ccc(Cl)c(Cl)c2Cl)c(=O)c2ccccc12	-4	-7%	2%	1%	18µM*
CCS(=O)(=O)N1N=C(c2cccc(NS(C)(=O)=O)c2)CC1c1ccc(C)cc1 (configuration not stated)	-2	11µM*	22µM*	?	-15%
Cc1cccn2c(=O)cc(CSc3ccccc3NC(=O)c3ccccc3Cl)nc12	-32*	nt	nt	nt	nt
O=c1c(Cl)c2oc3ccccc3nc-2c2ccccc12	-3	?	22µM*	?	-4%
CC[n+]1ccc(/C=C/c2c[nH]c3ccccc23)cc1	0	7.1µM*	nt	5µM*	40%
COc1ccc(Br)cc1/C=N/N1CCN(Cc2ccccc2)CC1	0	-1%	0%	-1%	-1%
CC(C)Oc1ccc2ccccc2c1/C=C(\C#N)c1nc2ccccc2[nH]1	-30*	nt	nt	nt	nt
O=C(CCc1c[nH]c2ccccc12)NCc1ccncc1	-32*!	-12%	nt	-4%	1%
O=C(Nc1ccc(NC(=O)c2ccc(Cl)cc2Cl)cc1)c1ccc2c(c1)OCO2	-1	-14%	nt	2%	30%
O=C(COC(=O)/C=C/c1ccccc1)NC1CCS(=O)(=O)C1 (configuration not stated)	-4	2%	nt	-1%	nt
CCOC(=O)/C=c1\s/c(=C\c2ccccc2C)c(=O)n1CC(=O)NCc1ccc2c(c1)OCO2	1	?	?	?	-17%
Cc1cc(=O)[nH]c(SCC(=O)NCCC2=CCCCC2)n1	1	13%	2%	-4%	-9%
COc1cccc(N2CCN(C(=O)CC(C)(C)CC3=NS(=O)(=O)c4ccccc4N3)CC2)c1	-1	2%	nt	5%	5%
